Compound activity (PubChem BioAssay)
KinaseGlo FLuc: Counterscreen for Luciferase (Kinase-Glo TM) Inhibition; Kinase-Glo luciferase, ATP luminescence, 8 min; Potency, µM (top dose mostly 38.3 µM), for the others: at the top dose activity change, negative = inhibition, actives largely listed as inhibitors; 0.28% of 200,000 active; Luciferin 4-monooxygenase (Photuris pensylvanica), Q27757; note: % is set by controls: 0 for no effect and ±100 for the full control effect; nearly all actives have a fitted effect of over 60% in size
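Recombinant Kinase-Glo luciferase, 10 uM ATP (linear range), luciferin; imidazole pH 7.2 / KCl / MgCl2 / Tween / BSA buffer; 8 min RT; luminescence.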
ELG1 genotox: qHTS screen for small molecules that induce genotoxicity in human embryonic kidney (HEK293T) cells expressing luciferase-tagged ELG1; HEK293T ELG1-luciferase reporter, luminescence, 16 h; Potency, µM (top dose mostly 46 µM), for inactives: at the highest dose activity change, positive = activation, actives largely listed as activators; 1.3% of 330,000 active; AID 504466, 2011; note: % of control where 0% means no effect; nearly all actives have a fitted effect of over 60% in size
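Quantitative HTS format in 1536-well plates. HEK293T ELG1-luciferase reporter cells receive test compound and are incubated 16 hr at 37 °C, 5% CO2; ONE-Glo added, 30 min room temperature, then luminescence read.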
Rab9 prom act: qHTS Assay for Rab9 Promoter Activators. Huh7 Rab9 promoter-luciferase reporter, luminescence, 24 h. Potency, µM (highest dose often 9.22 µM), for inactives: at the top dose activation, negative = inhibition, hits mostly activators. 2.8% of 320,000 active; note: % of control where 0% means no effect; nearly all actives have a fitted effect of over 60% in size
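Using Huh7 cells stably transfected with Rab9 promoter–luciferase, compounds were incubated 24 h at 37 °C, 5% CO2; luciferase luminescence was read 10 min after reagent addition.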
NPC1 promoter act: qHTS Assay for NPC1 Promoter Activators; Huh7 NPC1 promoter luciferase reporter, 24 h; Potency, µM (top dose mostly 9.22 µM), without a hit: top-dose activation, actives largely listed as activators; 2.4% of 320,000 active; AID 485313, 2010; note: % of control where 0% means no effect; nearly all actives have a fitted effect of over 60% in size
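Cells: Huh7 expressing luciferase under the NPC1 promoter, 1500/well. Seeded 2 h, compound added, incubated 24 h at 37 °C. Luciferase reagent, 10 min ambient, then luminescence.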
SMN2 splice enh: qHTS Assay for Enhancers of SMN2 Splice Variant Expression | HEK293 SMN2-luciferase splicing reporter, luminescence, 30-36 h | Potency, µM (doses to about 46.1 µM), for the others: at the top dose activity change, positive = activation, most hits filed as activators | 2.8% of 210,000 active | AID 1458, 2008; note: % of control where 0% means no effect; nearly all actives have a fitted effect of over 55% in size
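qHTS luciferase splicing reporter: luminescence rises when SMN2 exon 7 is included in transfected HEK293 cells. Compound exposure lasted 30-36 h at 37C, with 4.5 mM final sodium butyrate as control, followed by a ONE-Glo read.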
FLuc counter: qHTS profiling assay for firefly luciferase inhibitor/activator using purifed enzyme and Km concentrations of substrates (counterscreen for miR-21 project). purified FLuc, Km substrates, luminescence inhibition. Luciferin 4-monooxygenase (Photinus pyralis), P08659. Potency, µM (titrated, usually from 57.5 µM), for inactives: at the highest dose activity change, negative = inhibition, hits mostly inhibitors. AID 588342, 2011. 6.9% of 360,000 active;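 note: plate controls were vehicle for no effect and reference inhibitor for full effect; nearly all actives have a fitted effect of over 55% in size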
Target sequence (P08659 whole entry, looked up): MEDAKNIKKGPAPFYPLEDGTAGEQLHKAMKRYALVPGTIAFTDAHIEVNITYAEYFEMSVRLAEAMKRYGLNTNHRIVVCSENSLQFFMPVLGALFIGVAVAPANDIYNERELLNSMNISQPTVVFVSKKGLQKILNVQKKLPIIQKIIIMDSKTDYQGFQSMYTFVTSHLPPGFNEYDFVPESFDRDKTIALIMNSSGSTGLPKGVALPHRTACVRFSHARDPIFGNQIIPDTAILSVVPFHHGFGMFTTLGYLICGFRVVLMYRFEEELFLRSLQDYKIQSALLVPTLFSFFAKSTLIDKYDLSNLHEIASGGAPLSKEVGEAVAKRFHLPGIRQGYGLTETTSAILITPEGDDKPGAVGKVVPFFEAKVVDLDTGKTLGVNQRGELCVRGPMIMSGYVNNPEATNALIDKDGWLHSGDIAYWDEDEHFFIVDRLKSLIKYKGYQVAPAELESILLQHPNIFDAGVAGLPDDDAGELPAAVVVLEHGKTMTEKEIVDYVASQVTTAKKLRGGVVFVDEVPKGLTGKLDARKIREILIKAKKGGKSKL
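Biochemical qHTS of compounds, final roughly 60 µM downward over six points, against 10 nM purified firefly luciferase using Km concentrations of substrates (10 uM D-luciferin, 10 uM ATP) in Tris acetate pH 7.5 buffer; luminescence output.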
Active calls of the source: *; ? = inconclusive; . = not tested or not shown; [ ] = dose if it differs, or a comment. Shown are actives, neighbours in structure and some others; about 7.3% of the full set was active somewhere. Calls come from the whole dose curve; as a rule, active = well fitted curve in the direction sought with a large enough effect; inconclusive = small, poorly fitted or top-dose-only effect, or another doubt; inactive = no such curve, though single readings can be large; an effect the other way counts as inactive or inconclusive. Potency is the fitted concentration of half-maximal effect.

SMILES	KinaseGlo FLuc	ELG1 genotox	Rab9 prom act	NPC1 promoter act	SMN2 splice enh	FLuc counter
Cc1ccc(NC(=O)c2ccc([N+](=O)[O-])cc2)cc1S(=O)(=O)N(C)C	2%	0%	?	?	1%	?
Cn1c(=O)n(C)c2cc(NC(=O)c3cc4ccccc4o3)ccc21	3%	16µM*	28%	14%	.	?
COc1ccc(NC(=O)/C=C/c2ccc(OC(F)F)cc2)cn1	.	-10%	-4%	-45%	.	12µM*
Cc1ccc(OCC(=O)Nc2nonc2-c2ccc(Br)cc2)cc1C	.	.	.	.	.	-10%
CCOc1ccc(NC(=O)CSc2nnc(Cc3csc(C)n3)o2)cc1	.	-1%	0%	-9%	.	2%
CCn1cc(C(=O)OCC(=O)Nc2cccc(Cl)c2C)c(=O)c2ccc(C)nc21	.	.	.	.	-3%	4%
Fc1ccccc1/C=C/c1ccc2ccccc2n1	?	0.33µM*	2.2µM*	4µM*	0.89µM*	0.15µM*
CCOC(=O)COc1ccc(C)cc1C(=O)c1ccn2nc(-c3ccc(C)cc3)cc2n1	.	.	.	.	-5%	5%
N/C(=N\c1nc2ccccc2o1)NC(=O)c1ccccc1F	-2%	?	2.5µM*	1.6µM*	?	8.5µM*
COC(=O)c1c(C)[nH]c(C(=O)/C=C/c2ccccc2F)c1C	.	4.6µM*	1µM*	1.3µM*	.	0.3µM*
Cc1nc(/N=C\c2ccc(N(C)C)cc2)sc1C	.	1%	-4%	-1%	.	0.3µM*
CCOC(=O)C(Cc1c[nH]c2ccccc12)NC(=O)COc1ccc(CC)cc1 (configuration not stated)	.	.	.	.	-11%	-21%
Cc1ccc2c(=O)cc(C(=O)Nc3c(C)n(C)n(-c4ccccc4)c3=O)oc2c1	.	.	.	.	-9%	2%
CCOc1ccc(-c2nnc(SCC(=O)Oc3ccccc3)o2)cc1	.	.	.	.	.	-6%
NC(=O)c1ccccc1NC(=O)COc1ccc2c(c1)OCO2	.	?	3.5µM*	2.5µM*	.	4.8µM*
COc1ccc(Cl)cc1C(=O)NCC(c1ccc(N(C)C)cc1)N1CCCC1 (configuration not stated)	.	.	.	.	.	-1%
O=C(Nc1nnc(-c2ccco2)s1)C1CCCCC1	12%	9%	3.2µM*	3.5µM*	-9%	?
CC(=O)c1ccc(NC(=O)C(NC(=O)c2ccccc2)=C(C)C)cc1	0%	0%	-3%	1%	-2%	-1%
CCOC(=O)c1cccc(NC(=O)NCCc2c(C)nn(C)c2C)c1	.	.	.	.	.	-1%
Cc1onc(-c2ccccc2)c1C(=O)Nc1nc2c(s1)CCCC2	-7%	4%	-4%	4%	-10%	-2%
COc1ccc(-c2cc(C(=O)NNC(=O)c3csc(N4CCOCC4)n3)c3ccccc3n2)cc1	.	-24%	2%	-2%	.	12µM*
c1ccc(C2CSc3ccccc3N2)cc1 (configuration not stated)	.	?	22%	?	.	21µM*
O=c1c2ccccc2oc2cc(-c3ccc(CN4CCOCC4)cc3)ccc12	.	-10%	?	2.2µM*	.	6.7µM*
O=C(c1cnc(N2CCOCC2)c2ccccc12)N1CCN(c2ccc(F)cc2)CC1	.	.	.	.	.	3%
Cc1cccc(-n2c(=O)c3c(c4cc(C)ccc4n3C)n(CC(=O)NCCC3=CCCCC3)c2=O)c1	.	.	.	.	.	-1%
SMILES	KinaseGlo FLuc	ELG1 genotox	Rab9 prom act	NPC1 promoter act	SMN2 splice enh	FLuc counter
Cc1ccc(-c2csc(NC(=S)NC(=O)c3cc4ccccc4o3)n2)cc1	-2%	17%	28%	25%	?	-2%
CC(=O)c1cnc(-c2cccc(Cl)c2)s1	-1%	?	?	?	?	-18%
Clc1ccc(SCc2cn3ccsc3n2)cc1	-5%	?	4µM*	2.8µM*	25%	11µM*
COc1cc(-c2noc(-c3cc(C(C)C)[nH]n3)n2)cc(OC)c1OC	.	.	.	.	.	-2%
NC(N)=N/N=C/c1ccc(OCc2ccccc2)cc1	.	1%	11%	24%	.	?
Cc1ccc(N2CCN(Cc3nnc(-c4ccc5c(c4)OCO5)o3)CC2)c(C)c1	.	.	.	.	0%	-3%
CCOC(=O)c1ccc(NC(=O)CSc2nccn2Cc2ccc(OC)cc2)cc1	.	.	.	.	.	1%
O=C(CSc1cn(CC(=O)N2CCCC2)c2ccccc12)Nc1cc(C(F)(F)F)ccc1Cl	.	.	.	.	.	-17%
O=C(O)C[C@@H](C(=O)O)C1c2ccccc2-c2ccccc21	-3%[7.66 µM]	.	.	.	-4%[9.22 µM]	.
COc1ccc(/C=C(\NC(=O)c2ccccc2)C(=O)NC2CCCCC2)cc1	.	.	.	.	-1%	-4%
CCc1ccc(OC(=O)/C=C/c2ccco2)cc1	.	4%	12%	16%	.	0.85µM*
Cc1nn2c(=O)cc(COC(=O)c3cccc(NC(=O)c4ccc(C(C)(C)C)cc4)c3)nc2s1	.	.	.	.	.	0.54µM*
Cc1ccc(-c2nnc(SCC(=O)N3CCCC3)o2)cc1C	-4%	?	3.5µM*	?	11µM*	15µM*
CCOc1ccc(CCNC(=O)c2ccc(-c3nc(COc4ccc(C)cc4)c(C)o3)cc2)cc1	.	.	.	.	1%	-3%
O=C1OC(O)C(C(Cl)Cl)=C1Cl (configuration not stated)	.	.	.	.	-1%	.
O=C(COc1ccc(F)cc1)Nc1ccc2nc(SCC(=O)N3CCCC3)sc2c1	.	.	.	.	.	-11%
OC(COc1ccc2cc(Br)ccc2c1)CN1CCCC1 (configuration not stated)	-2%	?	14%	10%	6%	12µM*
c1ccc(-c2nnc(NC3=NCCC3)o2)cc1	?	1.8µM*	0.35µM*	?	8.9µM*	6µM*
NS(=O)(=O)c1ccc(CCNC(=O)Cn2c(-c3cccs3)cc3ccccc32)cc1	.	.	.	.	.	0%
COC(=O)c1c(C)[nH]c(C=Nc2ccc(OC)cc2)c1C	.	5%	-2%	3%	.	7.6µM*
Cc1[nH]c2ccccc2c1C(=O)COc1ccccc1F	-1%	13%	22%	16%	.	21µM*
Cn1cccc1C(=O)NCCc1ccccc1	.	2.3µM*	0.5µM*	0.4µM*	.	4.8µM*
O=C(O)c1c(-c2c3ccc(=O)cc-3oc3cc(O)ccc23)cc2ccccc2c1-c1ccccc1	-4%[7.66 µM]	.	.	.	2%[9.22 µM]	.
